Assay results published in PubChem BioAssay (NCI).
About 79,000 compounds went through this panel and 15% of them were active in at least one assay; those are over-represented in the sample as a whole. Active and inactive are the calls of the source. No stated cut-off is given here; in the data, active means growth inhibition above about 70%; inactive means the rest.

Assays:
[1] = NCI Yeast Anticancer Drug Screen. Data for the rad50 strain (AID 155);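 further: 0% = growth of vehicle-only cultures of the same strain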; conditions: S. cerevisiae rad50 strain growth inhibition, active compounds read high
Procedure, shortened: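 Readout: growth inhibition relative to vehicle-treated cultures. Compound exposure was carried out in a genetically defined yeast strain deficient in DNA damage repair.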

[2] = NCI Yeast Anticancer Drug Screen. Data for the mec2-1 strain (AID 157); conditions: S. cerevisiae mec2-1 strain, active compounds read high
Procedure, shortened: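 Readout is yeast growth inhibition, normalised to vehicle-treated controls, in the mec2-1 strain exposed to compound.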

[3] = NCI Yeast Anticancer Drug Screen. Data for the sgs1 mgt1 strain (AID 161);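 further: 0% = growth of cultures given vehicle only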; conditions: S. cerevisiae sgs1 mgt1 strain, active compounds read high
Procedure, shortened: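 Percent growth inhibition was derived by comparing compound-exposed mutant yeast with vehicle-exposed cultures. The strain carries alterations in DNA damage repair.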

[4] = NCI Yeast Anticancer Drug Screen. Data for the cln2 rad14 strain (AID 165);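 further: 0% = growth equal to vehicle treated cultures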; conditions: S. cerevisiae cln2 rad14 strain, active compounds read high
Procedure, shortened: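 Relative to vehicle controls, growth inhibition of compound-treated cln2 rad14 yeast was recorded.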

[5] = NCI Yeast Anticancer Drug Screen. Data for the bub3 strain (AID 167); conditions: S. cerevisiae bub3 mutant strain, active compounds read high
Procedure, shortened: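 Readout: yeast growth inhibition, expressed relative to vehicle-only wells. The test organism is a mutant strain from a panel with lesions in DNA repair or checkpoint genes.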

[6] = NCI Yeast Anticancer Drug Screen. Data for the mlh1 rad18 strain (AID 175); conditions: S. cerevisiae mlh1 rad18 strain growth inhibition, active compounds read high
Procedure, shortened: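 Test agents were incubated with a yeast strain of defined genotype (DNA damage repair defect). Inhibition of growth was derived by comparison with vehicle-exposed cultures.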

[7] = at 5.0 µM (retest, dose inferred, filed as 0.5)
[8] = at 50.0 µM (retest, dose inferred, filed as 5.0)

Measured: growth inhibition

COc1ccc(CC2=CC(=O)C(=O)C=C2C)cc1
inactive: [1]; [7] 2% | [1]; [8] 27% | [1]; at 50.0 µM 47.4% | [2]; [7] 0% | [2]; [8] 29% | [2]; at 50.0 µM 11.2% | [3]; [7] 9% | [3]; [8] 39% | [3]; at 50.0 µM 47% | [4]; [7] 0% | [4]; [8] 4% | [4]; at 50.0 µM 11.2% | [5]; [7] -2% | [5]; [8] 21% | [5]; at 50.0 µM 38% | [6]; [7] 14% | [6]; [8] 51% | [6]; at 50.0 µM 36.4%

ClC1=C(Cl)C(Cl)=C(Cl)C1
inactive: [1]; [7] 6% | [2]; [7] 7% | [2]; at 50.0 µM 51.4% | [3]; [7] 10% | [3]; at 50.0 µM 48.5% | [4]; [7] 5% | [4]; at 50.0 µM 3.55% | [5]; [7] 4% | [6]; [7] 0%
active: [1]; [8] 93% | [1]; at 50.0 µM 88.2% | [2]; [8] 97% | [3]; [8] 93% | [4]; [8] 85% | [5]; [8] 96% | [5]; at 50.0 µM 79.9% | [6]; [8] 96% | [6]; at 50.0 µM 91.5%

O=C1c2ccccc2C(=O)c2c1ccc(O)c2O.[Cu]
active: [1]; [7] 87% | [1]; [8] 92% | [1]; at 50.0 µM 98% | [2]; [8] 95% | [2]; at 50.0 µM 96.7% | [3]; [7] 99% | [3]; [8] 96% | [3]; at 50.0 µM 96.9% | [4]; [8] 91% | [5]; [7] 86% | [5]; [8] 94% | [5]; at 50.0 µM 93.6% | [6]; [8] 94% | [6]; at 50.0 µM 96.8%
inactive: [2]; [7] 41% | [4]; [7] 26% | [4]; at 50.0 µM 33.1% | [6]; [7] 66%

c1ccc(Nc2cccc3ccccc23)cc1
inactive: [1]; [7] -4% | [2]; [7] -5% | [3]; [7] -3% | [3]; [8] 62% | [4]; [7] -1% | [4]; [8] 32% | [5]; [7] 43% | [6]; [7] -1%
active: [1]; [8] 95% | [1]; at 50.0 µM 94.8% | [2]; [8] 81% | [2]; at 50.0 µM 96.2% | [3]; at 50.0 µM 95.8% | [4]; at 50.0 µM 95.1% | [5]; [8] 95% | [5]; at 50.0 µM 91.5% | [6]; [8] 88% | [6]; at 50.0 µM 95.5%

CC1=C(C(=O)Nc2ccccc2)C(c2ccc(C(C)C)cc2)C(C(=O)Nc2ccccc2)=C(C)N1
inactive: [1]; [7] 0% | [2]; [7] -3% | [3]; [7] 0% | [3]; at 50.0 µM 47.6% | [4]; [7] -13% | [5]; [7] 2% | [6]; [7] -3%
active: [1]; [8] 94% | [1]; at 50.0 µM 97.5% | [2]; [8] 91% | [2]; at 50.0 µM 94.6% | [3]; [8] 94% | [4]; [8] 94% | [4]; at 50.0 µM 90.8% | [5]; [8] 93% | [5]; at 50.0 µM 91% | [6]; [8] 90% | [6]; at 50.0 µM 96.2%

O=C(Nc1ccc(Br)cc1)c1c(-c2ccccc2)c2ccc(O)cc2oc1=O
inactive: [1]; [7] 0% | [2]; [7] -9% | [3]; [7] -5% | [4]; [7] -7% | [5]; [7] -10% | [6]; [7] -3%
active: [1]; [8] 96% | [1]; at 50.0 µM 96.3% | [2]; [8] 97% | [2]; at 50.0 µM 95.5% | [3]; [8] 93% | [3]; at 50.0 µM 98.6% | [4]; [8] 95% | [4]; at 50.0 µM 94% | [5]; [8] 96% | [5]; at 50.0 µM 97.2% | [6]; [8] 96% | [6]; at 50.0 µM 98.4%

Cn1c(=O)[nH]c2nnc(-c3ccccc3)nc2c1=O
active: [1]; [8] 89% | [2]; [8] 92% | [3]; [8] 92% | [4]; [8] 89% | [5]; [8] 93% | [6]; [8] 90%
inactive: [1]; [7] 7% | [1]; at 50.0 µM 56.6% | [2]; [7] 6% | [2]; at 50.0 µM 29.2% | [3]; [7] 38% | [3]; at 50.0 µM 61.5% | [4]; [7] -3% | [4]; at 50.0 µM -13.7% | [5]; [7] 8% | [5]; at 50.0 µM 33.4% | [6]; [7] 13% | [6]; at 50.0 µM 68.1%

CCn1c2ccccc2n2c(=O)cc(-c3ccccc3)c(C#N)c12
inactive: [1]; [7] 7% | [1]; [8] 2% | [1]; at 50.0 µM 27.1% | [2]; [7] -2% | [2]; [8] -2% | [2]; at 50.0 µM 12.7% | [3]; [7] -12% | [3]; [8] 0% | [3]; at 50.0 µM 33.6% | [4]; [7] 7% | [4]; [8] -9% | [4]; at 50.0 µM 12.3% | [5]; [7] 7% | [5]; [8] 11% | [5]; at 50.0 µM 18.4% | [6]; [7] -2% | [6]; [8] -4% | [6]; at 50.0 µM 24.4%

C[Si](C)(C)CN1C(=O)c2ccccc2C1(O)c1ccccc1 (configuration not stated)
inactive: [1]; [7] -2% | [1]; [8] 69% | [1]; at 50.0 µM 69.8% | [2]; [7] -1% | [2]; [8] 66% | [2]; at 50.0 µM 35.8% | [3]; [7] -4% | [3]; at 50.0 µM 47.5% | [4]; [7] -1% | [4]; [8] 29% | [4]; at 50.0 µM 42.5% | [5]; [7] -3% | [5]; [8] 33% | [5]; at 50.0 µM 4.2% | [6]; [7] -1% | [6]; [8] 69%
active: [3]; [8] 74% | [6]; at 50.0 µM 71.2%
